PubChem BioAssay AID2284146 (EPA ToxCast)
Activity calls are given as the source filed them. The calls were made as follows: active = hit-call score of the fitted dose curve at least 0.9, where 1 is the maximum; inactive = score below 0.9.

What follows are compounds tested against human Adrenoceptor alpha2A Antagonism, ADRA2A (gene 150) (UniProt P08913) (assay: ERF_TW_GPCR_hADRA2A: Eurofins (ERF) G Protein-Coupled Receptor (GPCR) Radioligand Binding LeadHunter Assay for human Adrenoceptor alpha2A Antagonism).
Chain of human Adrenoceptor alpha2A Antagonism, ADRA2A (gene 150) (P08913 whole entry, looked up): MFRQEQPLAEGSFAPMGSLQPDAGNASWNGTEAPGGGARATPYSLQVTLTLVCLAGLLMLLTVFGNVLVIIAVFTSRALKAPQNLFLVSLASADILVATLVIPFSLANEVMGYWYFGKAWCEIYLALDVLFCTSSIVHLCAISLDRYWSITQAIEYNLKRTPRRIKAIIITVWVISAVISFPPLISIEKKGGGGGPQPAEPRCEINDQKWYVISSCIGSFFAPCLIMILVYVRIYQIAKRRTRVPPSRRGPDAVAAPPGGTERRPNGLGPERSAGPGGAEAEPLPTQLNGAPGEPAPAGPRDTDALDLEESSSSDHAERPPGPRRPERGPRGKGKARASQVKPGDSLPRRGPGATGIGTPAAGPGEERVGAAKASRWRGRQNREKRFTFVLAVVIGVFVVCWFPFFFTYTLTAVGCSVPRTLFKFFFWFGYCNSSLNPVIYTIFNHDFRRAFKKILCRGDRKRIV
Description: ERF_TW_GPCR_hADRA2A is a biochemical, single-readout assay that uses extracted gene-proteins in a cell-free assay. Measurements were taken 1 hour after chemical dosing in a 96-well plate. See alpha2A Human Adrenoceptor GPCR Binding (Antagonist Radioligand) Assay, Panlabs.ERF_TW_GPCR_hADRA2A is an assay component calculated from the ERF_TW_GPCR_hADRA2A assay. It is designed to measure radioligand binding using a type of binding reporter as detected by scintillation counting with radiometry technology.Data from the assay component ERF_TW_GPCR_hADRA2A was analyzed at the assay endpoint, ERF_TW_GPCR_hADRA2A, in the positive analysis fitting direction relative to DMSO as the negative control and baseline of activity. Using a type of binding reporter, loss-of-signal activity can be used to understand changes in radioligand binding as they relate to gene ADRA2A. To generalize the intended target to other relatable targets, this assay endpoint is annotated to the gpcr intended target family, where the subfamily is adrenoceptor.
Human recombinant adrenergic alpha2A receptors expressed in CHO-K1 cells are used in modified Tris-HCl buffer pH 7.4. A 2 ug aliquot is incubated with 1.5 nM [3H]Rauwolscine for 60 minutes at 25C. […] Receptors are filtered and washed, the filters are then counted to determine [3H]Rauwolscine specifically bound. […]
For O=C(/C=C/c1ccc(O)cc1)CC(=O)/C=C/c1ccc(O)cc1, the AC50 was 1140 nM (active).
